Source: PubChem (Broad Institute)
LGR2 antag: blocks bursicon-induced cAMP signaling via Drosophila LGR2; HEK293 LGR2, CRE-luciferase, bursicon-stimulated, 4 h; inhibition, % at 9.99 µM; 380,000 compounds, 0.35% hits; AID 720647;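 active means drop in luminescence signal, shown as inhibition above about 50% in the replicate tests, limit read from the data, passing the limit was not always enough; inconclusive means probably only some replicates passing the limit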;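 further: agonist challenge used bursicon conditioned medium at about half maximal strength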
CFTR F508del cor: CFTR F508del correction in bronchial cells. CFBE cells, YFP halide quenching; stimulated with forskolin plus potentiator P3; % fluorescence drop versus neutral controls. activity (quench increase), % at 7.58 µM. 350,000 compounds, 0.36% hits. AID 720511;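 active means mean added fluorescence quench of at least 8% versus neutral control, with both replicates also reaching 8%; inconclusive means only one of the mean or replicate conditions met; inactive means mean below 8% and not both replicates reaching 8%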;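 further: cells transiently co-express mutant CFTR-F508del with the halide-sensitive YFP; corrector assay measuring rescue of mutant channel to the surface after 24 h compound exposure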
RAD52 anneal inh: inhibitors of human RAD52 DNA annealing; P43351; recombinant RAD52 DNA annealing, FRET fluorescence; inhibition, % at 18.7 µM; 360,000 compounds, 0.46% hits; AID 651710;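 active means every replicate showing at least 50% inhibition; inconclusive means mean inhibition at least 50% but not in every replicate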
Target sequence (P43351 whole entry, looked up): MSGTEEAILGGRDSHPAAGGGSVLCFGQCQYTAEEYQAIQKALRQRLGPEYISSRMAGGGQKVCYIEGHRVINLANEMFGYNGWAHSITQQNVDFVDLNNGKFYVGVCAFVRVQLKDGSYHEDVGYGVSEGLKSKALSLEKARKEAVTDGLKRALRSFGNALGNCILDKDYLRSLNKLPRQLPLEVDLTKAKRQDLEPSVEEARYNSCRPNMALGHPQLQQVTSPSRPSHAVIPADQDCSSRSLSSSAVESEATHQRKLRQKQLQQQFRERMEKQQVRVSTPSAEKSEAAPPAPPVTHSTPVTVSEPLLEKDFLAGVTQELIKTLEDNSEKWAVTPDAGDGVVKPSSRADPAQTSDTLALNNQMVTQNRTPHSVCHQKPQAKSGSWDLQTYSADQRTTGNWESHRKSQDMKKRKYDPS
INS-1E GSIS act: primary screen for activators of insulin secretion dependent on glucose, INS-1E cells, GLuc reporter luminescence. INS-1E GLuc reporter insulin secretion, 2-3 h. activation, % at 16.6 µM. 370,000 compounds, 0.61% hits. AID 743287;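 active means lowest replicate activation of at least 40%, so every replicate reaches that level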;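 further: 0% = median of neutral control wells and 100% = median of IBMX positive control wells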
RAD54 branch: RAD54 (human) branch migration inhibition | AID 602329 | RAD54 Holliday junction branch migration, FAM/BHQ fluorescence | inhibition, % at 10.4 µM | Q92698 | 360,000 compounds, 0.14% hits;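 active means mean normalized replicate activity at least 40 and at least half of replicates scoring 40 or more; inconclusive means only one of the two criteria met; inactive means mean below 40 and under half of replicates reaching 40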;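 further: 0% = median of neutral control wells and 100% = median of positive control wells; inhibitors cause a drop in the FAM fluorescence signal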
EWS-Fli block: inhibitors of EWS/Fli oncoprotein transcriptional activity; A673 NR0B1-luciferase reporter, viability-normalised; inhibition, % at 12.6 µM; 350,000 compounds, 0.67% hits; AID 651661;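 active means mean inhibition of at least 50% after viability correction, with every replicate also passing that limit; inconclusive means mean reaches 50% but only one of two replicates passes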;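 further: firefly luciferase signal divided by Alamar Blue viability fluorescence both relative to DMSO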
Active calls of the source: *; ? = inconclusive; / = no result given; ! = not confirmed by another sample. A selection: hits, their analogues and other compounds. The true share with any hit is near 1.8%.

SMILES	LGR2 antag	CFTR F508del cor	RAD52 anneal inh	INS-1E GSIS act	RAD54 branch	EWS-Fli block
COc1cccc(NC(=O)c2oc3ccc(S(=O)(=O)N4CCOCC4)cc3c2C)c1	-3.8	2.0	-25.0	10.3	/	8.2
O=C(c1ccccc1)N(C(=O)c1ccccc1)N1CCCC1	5.4	0.6	-16.2	45.5*	1.6	-8.2
Cc1ccc(NC(=O)c2oc3ccc(S(=O)(=O)N4CCOCC4)cc3c2C)cc1C	-1.2	/	/	79.3*	3.1	/
CC(C)NC(=O)Nc1ccc2c(c1)CC(=O)N([C@H](C)CO)C[C@H](C)[C@H](CN(C)Cc1ccc(C(=O)Nc3ccccc3N)cc1)O2	-31.9	-2.7	6.7	32.0	/	32.0
Cc1noc(C)c1NC(=O)Nc1cccc2c1O[C@H](CN(C)Cc1ccc(Cl)c(Cl)c1)[C@@H](C)CN([C@@H](C)CO)C2=O	6.0	-4.3	-14.6	-28.2	-7.5	-5.5
O=C(Nc1ccc2ccccc2n1)c1ccccc1Cl	-44.7	-0.2	-15.0	0.9	10.9	1.6
Cc1ccc(/C=C/c2nc3ccccc3c(=O)[nH]2)cc1	84.4*	-0.1	-4.1	-1.4	/	69.6*
COc1ccc(CC(=O)OCC(=O)c2ccc(OC)cc2)cc1	8.2	/	/	7.9	/	/
Cc1cc(C)cc(Cn2c3ccc(NC(=S)NCc4ccccc4F)cc3c(=O)n2C)c1	7.6	-7.7	-32.8	56.0*	6.3	10.0
Cc1noc(C)c1S(=O)(=O)Nc1ccc2c(c1)C(=O)N([C@@H](C)CO)C[C@@H](C)[C@H](CN(C)S(=O)(=O)c1ccc(F)cc1)OCCCC[C@H](C)O2	-17.9	0.9	94.4*	-7.7	-4.7	2.7
COc1ccc(CCNC(=O)COC(=O)CSc2ccc(C(N)=O)cc2[N+](=O)[O-])cc1OC	-9.8	-4.6	-20.6	46.0*	-19.1	-3.3
COc1cccc(S(=O)(=O)N2C[C@@H]3N[C@H](C2)C3c2ccc(-c3ccccc3F)cc2)c1 (stereo partly drawn)	-15.0	10.0*!	/	-19.4	/	9.2
Cn1cnc(Sc2ncnc3nc[nH]c23)c1[N+](=O)[O-]	-0.7	2.1	-3.9	-2.2	-0.4	30.5
CCN1C/C(=C/c2cccc([N+](=O)[O-])c2)C(=O)/C(=C/c2cccc([N+](=O)[O-])c2)C1	83.8*	/	/	-21.6	3.8	/
CCOC(=O)CC1CCCCN1Cc1cn(C)nc1-c1ccc2c(c1)OCCO2 (stereo not drawn)	4.0	0.3	-14.4	5.5	2.2	3.2
COc1cc(/C=C2\CCC/C(=C\c3ccc(O)c(OC)c3)C2=O)ccc1O	-3.5	-2.9	-13.3	15.2	-20.8	77.1*
CN(Cc1c(F)cccc1Cl)C(=O)c1ccc(NC(=O)CC2SC(N3CCCCC3)=NC2=O)cc1 (stereo not drawn)	-1.7	10.9*	-18.4	-63.1	2.2	5.5
COc1ccc(NC(=O)N2CCCCN3[C@H](CO)[C@H](c4ccc(C5=CCCC5)cc4)[C@H]3C2)cc1	/	-2.9	34.1	/	3.3	18.4
CCCCOc1ccc(C(=O)NCC2(c3ccc(OC)cc3)CCOCC2)cc1	3.3	/	/	-20.7	/	/
Cc1ccccc1CN1C(=O)c2ccccc2Sc2ccc(C(=O)NCCN3CCOCC3)cc21	3.8	0.3	-22.3	-6.4	12.5	/
CCOc1cc(/C=C2\CN(CC)C/C(=C\c3ccc(O)c(OCC)c3)C2=O)ccc1O	69.0*	-5.5	-21.2	-40.2	15.8	61.0*
COc1ccc(NC(=O)CN(C)C(=O)C2CC(=O)N(Cc3ccc(C)cc3)C2)cc1 (stereo not drawn)	10.6	-2.7	7.5	25.5	/	2.4
Cc1ccccc1-c1ccc2c(c1)O[C@@H](CN(C)C(=O)Nc1ccccc1)[C@H](C)CN([C@H](C)CO)S2(=O)=O	20.9	1.9	-4.5	-43.8	4.2	15.9
COc1ccc(-c2ccc3c(N)c(C(=O)c4ccc(OC)c(OC)c4)sc3n2)cc1	-22.3	/	/	171.7*	-1.1	/
COc1cc(C=C(C(C)=O)C(C)=O)ccc1O	/	/	/	/	0.1	/
SMILES	LGR2 antag	CFTR F508del cor	RAD52 anneal inh	INS-1E GSIS act	RAD54 branch	EWS-Fli block
Cn1cnc([N+](=O)[O-])c1S(=O)(=O)c1ccc(Cl)cc1	2.8	0.4	-4.2	82.2*	/	5.2
COc1ccc(-c2ccc(/C=C3/C(=N)N4C=CSC4=NC3=O)o2)c([N+](=O)[O-])c1	12.6	/	/	158.1*	-2.8	/
C[C@H]1CN([C@@H](C)CO)S(=O)(=O)c2ccc(C#Cc3ccc(F)cc3)cc2O[C@H]1CN(C)C(=O)NC1CCCC1	19.7	8.6*	-1.1	-11.1	-3.0	23.4
Cc1ccc(OCC(=O)NC(C)c2ccccc2)cc1 (stereo not drawn)	10.2	0.1	-3.9	46.9*	-0.6	0.7
CCOC(=O)c1ccccc1NC(=O)CN(c1ccccc1OC)S(C)(=O)=O	3.0	/	/	62.1*	6.6	/
Cc1noc(C)c1S(=O)(=O)N(C)C[C@@H]1Oc2ccc(NS(=O)(=O)c3cccs3)cc2C(=O)N([C@@H](C)CO)C[C@@H]1C	-18.6	-0.5	-2.1	-13.7	-1.5	9.3
COc1ccc(C(=O)CCS(=O)(=O)c2ccc(F)cc2)cc1OC	1.9	-1.8	6.4	60.4*	0.7	-6.5
COC1=C(N)C(=O)c2nc(-c3nc(C(=O)O)c(C)c(-c4ccc(OC)c(OC)c4O)c3N)ccc2C1=O	/	/	/	/	-24.5	/
COc1ccc(C2=CSC3=NCCN23)cc1OC	-4.1	-0.5	-11.1	14.4	6.4	8.7
CCOc1ccc(S(=O)(=O)N2CCCCC2)cc1NC(=O)c1ccccc1	-11.0	12.0*	4.0	7.1	-8.9	9.8
COc1cccc(C#Cc2ccc([C@@H]3[C@@H](CO)N(C(=O)C4CCC4)[C@H]3C#N)cc2)c1	99.9*	3.2	-9.6	3.6	-1.5	3.2
O=C(C(Cc1ccccc1)n1cccc1)N1CCc2ccccc21 (stereo not drawn)	-21.2	-2.9	-14.7	-4.1	6.1	6.3
CC(NC(=O)C(=O)N1CCOCC1)C(c1cccs1)N1CCN(c2ccccc2)CC1 (stereo not drawn)	-7.6	-1.9	-10.9	8.8	10.2	6.9
CCCCCCc1cc2cc(C(=O)Nc3cccc(OC)c3)c(=O)oc2cc1O	31.8	/	/	68.4*	-8.8	/
Cc1cc(Br)cn2c(Cc3ccsc3)c(-c3ccc(F)cc3)nc12	7.8	8.1*	-68.6	-33.4	-6.4	-1.3
NC(=O)C1=CN(Cc2ccc(Cl)cc2)CCC1C(F)(F)F (stereo not drawn)	6.0	0.5	-12.5	-3.3	6.7	-5.7
O=C(NCc1ccc(F)cc1)c1ccc2c(=O)n3c(nc2c1)CCCCC3	9.5	-1.1	-12.2	1.3	-9.7	9.2
COc1ccc(-c2nnc(-c3cc(OC)c(OC)c(OC)c3)o2)cc1OC	/	/	/	/	12.0	/
CCOc1ncccc1C(=O)Nc1ccc(F)cc1	8.1	-0.5	-2.9	-18.1	-9.9	-7.2
CCc1ccc2nc(N(CCCN(C)C)C(=O)c3ccc(C(=O)c4ccccc4)cc3)sc2c1	13.8	-2.6	48.6	19.4	21.1	16.3
